# Source: PubChem BioAssay (EPA / NIEHS)
# Records with an inconclusive call do not appear. Active and inactive are the calls of the source. Rule for the calls: active = hit-call score of the fitted dose curve at least 0.9, where 1 is the maximum; inconclusive = response in the unintended direction; inactive = score below 0.9.
# What was measured:
# [1] = target: Glycogen synthase kinase-3 beta (Homo sapiens) (UniProt P49841); assay: NVS_ENZ_hGSK3b: NovaScreen (NVS) Enzymatic Assay for human Glycogen Synthase Kinase-3 beta (GSK3b) (AID 2283165)
# Chain of Glycogen synthase kinase-3 beta (Homo sapiens) (P49841 whole entry, looked up): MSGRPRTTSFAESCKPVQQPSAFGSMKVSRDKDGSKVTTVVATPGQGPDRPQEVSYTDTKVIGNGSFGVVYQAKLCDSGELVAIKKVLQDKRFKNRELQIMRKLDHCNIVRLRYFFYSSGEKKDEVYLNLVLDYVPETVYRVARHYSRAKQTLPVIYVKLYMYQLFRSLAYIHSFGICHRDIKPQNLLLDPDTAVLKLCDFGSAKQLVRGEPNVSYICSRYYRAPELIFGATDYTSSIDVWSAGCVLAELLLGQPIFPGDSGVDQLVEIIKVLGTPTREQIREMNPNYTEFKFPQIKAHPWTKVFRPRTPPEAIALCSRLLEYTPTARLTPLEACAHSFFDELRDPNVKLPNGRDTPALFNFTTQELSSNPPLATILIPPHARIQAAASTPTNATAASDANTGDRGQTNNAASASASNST
# In short: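 Recombinant enzyme with specific fluorescent substrate, 1 h, product separated by electrophoretic mobility shift. Primary duplicate screen at 25 uM; actives (e.g. 30% inhibition) followed in singleton concentration-response to 50 uM. Signal loss fitted versus DMSO.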
# [2] = target: Histone deacetylase 3 (Homo sapiens) (UniProt O15379); assay: NVS_ENZ_hHDAC3: NovaScreen (NVS) Enzymatic Assay for human Histone Deacetylase 3 (HDAC3) (AID 2283163)
# Chain of Histone deacetylase 3 (Homo sapiens) (O15379 whole entry, looked up): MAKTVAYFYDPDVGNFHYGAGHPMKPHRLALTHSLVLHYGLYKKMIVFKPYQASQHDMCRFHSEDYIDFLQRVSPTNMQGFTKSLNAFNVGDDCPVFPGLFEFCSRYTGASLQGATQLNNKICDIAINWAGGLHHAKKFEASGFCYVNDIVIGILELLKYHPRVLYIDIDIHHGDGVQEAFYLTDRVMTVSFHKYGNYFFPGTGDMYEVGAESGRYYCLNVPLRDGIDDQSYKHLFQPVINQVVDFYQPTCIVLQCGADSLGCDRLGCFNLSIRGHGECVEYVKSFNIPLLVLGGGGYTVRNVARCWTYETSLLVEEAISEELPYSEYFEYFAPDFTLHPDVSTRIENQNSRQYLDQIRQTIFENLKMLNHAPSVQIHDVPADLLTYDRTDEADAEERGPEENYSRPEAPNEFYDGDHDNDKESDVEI
# In short: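 Cell-free enzyme format: loss of fluorescent product after mobility-shift separation, 1 h incubation, recombinant human HDAC3. Single 25 uM duplicate screen first, then concentration series to a 50 uM top for hits; DMSO as baseline.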
# [3] = target: human Matrix Metalloproteinase-7 (MMP7), MMP7 (gene 4316) (UniProt P09237); assay: NVS_ENZ_hMMP7: NovaScreen (NVS) Enzymatic Assay for human Matrix Metalloproteinase-7 (MMP7) (AID 2283183)
# Chain of human Matrix Metalloproteinase-7 (MMP7), MMP7 (gene 4316) (P09237 whole entry, looked up): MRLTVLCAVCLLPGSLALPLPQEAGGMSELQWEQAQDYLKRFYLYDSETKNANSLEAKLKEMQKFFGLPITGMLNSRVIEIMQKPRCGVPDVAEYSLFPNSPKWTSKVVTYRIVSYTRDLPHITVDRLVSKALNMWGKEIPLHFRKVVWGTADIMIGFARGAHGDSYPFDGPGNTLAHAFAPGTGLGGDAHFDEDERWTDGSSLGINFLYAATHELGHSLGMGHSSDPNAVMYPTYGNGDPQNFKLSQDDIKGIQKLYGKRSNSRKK
# In short: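 Compounds first tested at 25 uM in duplicate, then at up to 50 uM in concentration series if active. Protease activity measured by fluorescence intensity 1 h after dosing, with fitting relative to DMSO.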
# [4] = target: human MAP Kinase-Activated Protein Kinase 2 (MAPKAPK2), MAPKAPK2 (gene 9261) (UniProt P49137); assay: NVS_ENZ_hMAPKAPK2: NovaScreen (NVS) Enzymatic Assay for human MAP Kinase-Activated Protein Kinase 2 (MAPKAPK2) (AID 2283178)
# Chain of human MAP Kinase-Activated Protein Kinase 2 (MAPKAPK2), MAPKAPK2 (gene 9261) (P49137 whole entry, looked up): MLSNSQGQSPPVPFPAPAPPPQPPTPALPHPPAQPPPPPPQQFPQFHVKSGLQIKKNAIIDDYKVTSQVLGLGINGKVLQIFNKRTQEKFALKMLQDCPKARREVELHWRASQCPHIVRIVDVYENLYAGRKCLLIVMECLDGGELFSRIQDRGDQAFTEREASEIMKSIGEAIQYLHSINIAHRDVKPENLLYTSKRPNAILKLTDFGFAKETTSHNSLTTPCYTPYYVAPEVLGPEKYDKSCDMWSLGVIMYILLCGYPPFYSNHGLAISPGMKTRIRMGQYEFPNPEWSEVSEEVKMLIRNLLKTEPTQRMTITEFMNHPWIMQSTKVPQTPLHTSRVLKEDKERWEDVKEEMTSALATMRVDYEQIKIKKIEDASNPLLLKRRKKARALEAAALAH
# In short: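 Chemicals screened in duplicate at 25 uM, then to 50 uM top concentration in concentration-response, against recombinant human MAPKAPK2; substrate conversion read 1 hr post-dosing by fluorescence after electrophoretic mobility-shift separation, loss-of-signal relative to DMSO.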
# [5] = target: Mitogen-activated protein kinase 3 (Homo sapiens) (UniProt P27361); assay: NVS_ENZ_hMAPK3: NovaScreen (NVS) Enzymatic Assay for human Mitogen-Activated Protein Kinase 3 (MAPK 3) (AID 2283177)
# Chain of Mitogen-activated protein kinase 3 (Homo sapiens) (P27361 whole entry, looked up): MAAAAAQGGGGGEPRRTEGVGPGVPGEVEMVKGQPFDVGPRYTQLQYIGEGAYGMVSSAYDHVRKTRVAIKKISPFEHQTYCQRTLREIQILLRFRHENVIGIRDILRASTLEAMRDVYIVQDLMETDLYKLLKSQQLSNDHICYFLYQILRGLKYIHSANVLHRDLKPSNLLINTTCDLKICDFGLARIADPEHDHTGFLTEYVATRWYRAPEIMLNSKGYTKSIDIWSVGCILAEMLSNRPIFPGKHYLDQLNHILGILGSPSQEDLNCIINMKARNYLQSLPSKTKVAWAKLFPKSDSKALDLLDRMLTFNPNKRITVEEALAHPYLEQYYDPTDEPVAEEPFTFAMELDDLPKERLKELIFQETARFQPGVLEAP
# In short: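 Chemicals were first tested in duplicate at 25 uM, with hits re-run as concentration series (max 50 uM). Recombinant enzyme activity, measured 1 h post-dose in a cell-free format, was read by fluorescence/mobility shift relative to DMSO.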
# [6] = target: Collagenase 3 (Homo sapiens) (UniProt P45452); assay: NVS_ENZ_hMMP13: NovaScreen (NVS) Enzymatic Assay for human Matrix Metalloproteinase-13 (MMP13) (AID 2283182)
# In short: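 Recombinant MMP13 cleaving fluorescent substrate, cell-free, measured 1 h after dosing. Primary duplicate screen at 25 uM; actives tested in concentration-response up to 50 uM; loss of signal relative to DMSO.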
# [7] = target: human Matrix Metalloproteinase-2 (MMP2), MMP2 (gene 4313) (UniProt P08253); assay: NVS_ENZ_hMMP2: NovaScreen (NVS) Enzymatic Assay for human Matrix Metalloproteinase-2 (MMP2) (AID 2283184)
# Chain of human Matrix Metalloproteinase-2 (MMP2), MMP2 (gene 4313) (P08253 whole entry, looked up): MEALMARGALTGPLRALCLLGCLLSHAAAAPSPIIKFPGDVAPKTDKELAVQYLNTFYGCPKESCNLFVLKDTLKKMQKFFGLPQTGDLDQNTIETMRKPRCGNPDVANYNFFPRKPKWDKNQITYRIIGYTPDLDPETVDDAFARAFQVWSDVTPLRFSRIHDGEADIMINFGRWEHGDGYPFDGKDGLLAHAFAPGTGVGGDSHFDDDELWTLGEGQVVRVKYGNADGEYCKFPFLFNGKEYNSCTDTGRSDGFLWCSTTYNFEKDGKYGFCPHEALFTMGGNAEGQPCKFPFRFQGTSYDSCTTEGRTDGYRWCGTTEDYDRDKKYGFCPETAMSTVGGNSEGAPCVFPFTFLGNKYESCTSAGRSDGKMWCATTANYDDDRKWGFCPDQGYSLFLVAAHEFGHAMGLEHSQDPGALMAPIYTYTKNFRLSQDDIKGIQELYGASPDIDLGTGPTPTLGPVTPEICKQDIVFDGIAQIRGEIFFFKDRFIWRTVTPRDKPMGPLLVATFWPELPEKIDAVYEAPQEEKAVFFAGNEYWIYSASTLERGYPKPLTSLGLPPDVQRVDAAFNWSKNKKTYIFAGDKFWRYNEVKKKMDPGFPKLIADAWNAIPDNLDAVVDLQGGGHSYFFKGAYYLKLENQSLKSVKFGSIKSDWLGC
# Procedure: NVS_ENZ_hMMP2 is a biochemical, single-readout assay that uses extracted gene-proteins in a cell-free assay. Measurements were taken 1 hour after chemical dosing in a 96-well plate.NVS_ENZ_hMMP2 is one of one assay component(s) measured or calculated from the NVS_ENZ_hMMP2 assay. It is designed to make measurements of enzyme activity, a form of enzyme reporter, as detected with fluorescence intensity signals by Fluorescence technology.Data from the assay component NVS_ENZ_hMMP2 was analyzed into 1 assay endpoint. This assay endpoint, NVS_ENZ_hMMP2, was analyzed in the positive analysis fitting direction relative to DMSO as the negative control and baseline of activity. […] Furthermore, this assay endpoint can be referred to as a primary readout, because this assay has produced multiple assay endpoints where this one serves a enzymatic activity function. […]
# Binding assays used specific radioligands (tritiated, iodinated) with non-radioactive competitive displacement ligands in agonist or antagonist protocols (as indicated) and various reference compounds and inhibitors to titrate specific binding to receptors and transporters. Most enzyme assays (CYPs, kinases, phosphatases, proteases, HDACs) used recombinant protein and specific substrates (fluorescence mostly, some colorimetric and radioactive) and inhibitors, followed by a biochemical separation of substrate and product. […]
# [8] = target: human Janus Kinase 2 (Jak2), JAK2 (gene 3717) (UniProt O60674); assay: NVS_ENZ_hJak2: NovaScreen (NVS) Enzymatic Assay for human Janus Kinase 2 (Jak2) (AID 2283169)
# Chain of human Janus Kinase 2 (Jak2), JAK2 (gene 3717) (O60674 whole entry, looked up): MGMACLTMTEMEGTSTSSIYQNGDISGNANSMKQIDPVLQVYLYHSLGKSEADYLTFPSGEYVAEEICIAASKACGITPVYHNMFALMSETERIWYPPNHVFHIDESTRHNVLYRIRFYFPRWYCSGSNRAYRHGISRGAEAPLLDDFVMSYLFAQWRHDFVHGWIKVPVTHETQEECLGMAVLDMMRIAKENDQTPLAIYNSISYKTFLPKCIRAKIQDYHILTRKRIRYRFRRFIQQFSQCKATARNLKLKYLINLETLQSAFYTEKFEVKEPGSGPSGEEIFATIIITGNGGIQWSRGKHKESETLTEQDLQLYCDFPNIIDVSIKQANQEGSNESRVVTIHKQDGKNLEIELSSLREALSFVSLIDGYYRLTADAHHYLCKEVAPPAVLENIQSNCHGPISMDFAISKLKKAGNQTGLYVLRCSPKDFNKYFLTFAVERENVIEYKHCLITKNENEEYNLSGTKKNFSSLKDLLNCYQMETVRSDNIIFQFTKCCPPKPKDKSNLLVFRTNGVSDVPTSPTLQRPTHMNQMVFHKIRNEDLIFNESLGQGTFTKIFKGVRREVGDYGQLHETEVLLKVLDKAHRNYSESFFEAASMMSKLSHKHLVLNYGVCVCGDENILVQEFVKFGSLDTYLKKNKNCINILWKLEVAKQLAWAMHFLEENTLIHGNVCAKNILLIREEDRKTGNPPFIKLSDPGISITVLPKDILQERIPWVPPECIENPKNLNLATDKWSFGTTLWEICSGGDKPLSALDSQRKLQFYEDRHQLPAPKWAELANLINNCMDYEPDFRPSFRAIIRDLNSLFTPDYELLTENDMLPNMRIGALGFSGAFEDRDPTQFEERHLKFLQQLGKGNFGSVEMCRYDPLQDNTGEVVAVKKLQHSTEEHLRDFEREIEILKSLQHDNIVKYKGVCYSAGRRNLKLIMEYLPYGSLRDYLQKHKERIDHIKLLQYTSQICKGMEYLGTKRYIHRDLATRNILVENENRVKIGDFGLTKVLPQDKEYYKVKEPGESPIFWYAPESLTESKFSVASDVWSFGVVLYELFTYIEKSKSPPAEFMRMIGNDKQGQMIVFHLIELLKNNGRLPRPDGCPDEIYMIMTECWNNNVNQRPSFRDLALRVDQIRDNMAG
# In short: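 Single-point duplicate screen at 25 uM, with hits run in concentration series to a 50 uM top dose. Substrate-product separation by mobility shift with fluorescence detection, 1 h post-dosing; DMSO baseline.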
# [9] = target: human c-Jun N-terminal Kinases (JNK2), MAPK9 (gene 5601) (UniProt P45984); assay: NVS_ENZ_hJNK2: NovaScreen (NVS) Enzymatic Assay for human c-Jun N-terminal Kinases (JNK2) (AID 2283171)
# Chain of human c-Jun N-terminal Kinases (JNK2), MAPK9 (gene 5601) (P45984 whole entry, looked up): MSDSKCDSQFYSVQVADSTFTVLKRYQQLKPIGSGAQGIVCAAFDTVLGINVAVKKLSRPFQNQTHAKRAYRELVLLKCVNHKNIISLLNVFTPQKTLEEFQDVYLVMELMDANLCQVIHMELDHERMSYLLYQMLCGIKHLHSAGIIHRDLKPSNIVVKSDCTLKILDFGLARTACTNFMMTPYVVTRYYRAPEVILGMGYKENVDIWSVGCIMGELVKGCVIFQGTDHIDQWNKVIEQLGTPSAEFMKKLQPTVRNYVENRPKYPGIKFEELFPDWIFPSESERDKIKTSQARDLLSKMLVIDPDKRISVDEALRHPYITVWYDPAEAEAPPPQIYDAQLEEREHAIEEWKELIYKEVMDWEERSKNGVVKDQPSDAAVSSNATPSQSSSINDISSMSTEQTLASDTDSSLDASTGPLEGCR
# In short: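 Chemicals first tested in duplicate at 25 uM, then in singleton concentration series up to 50 uM, against extracted JNK2 enzyme. Activity loss read by fluorescence with mobility-shift separation 1 h post-dose; DMSO baseline.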
# [10] = target: human LYN Proto-Oncogene, Src family Tyrosine Kinase (LynA), LYN (gene 4067) (UniProt P07948); assay: NVS_ENZ_hLynA: NovaScreen (NVS) Enzymatic Assay for human LYN Proto-Oncogene, Src family Tyrosine Kinase (LynA) (AID 2283173)
# Chain of human LYN Proto-Oncogene, Src family Tyrosine Kinase (LynA), LYN (gene 4067) (P07948 whole entry, looked up): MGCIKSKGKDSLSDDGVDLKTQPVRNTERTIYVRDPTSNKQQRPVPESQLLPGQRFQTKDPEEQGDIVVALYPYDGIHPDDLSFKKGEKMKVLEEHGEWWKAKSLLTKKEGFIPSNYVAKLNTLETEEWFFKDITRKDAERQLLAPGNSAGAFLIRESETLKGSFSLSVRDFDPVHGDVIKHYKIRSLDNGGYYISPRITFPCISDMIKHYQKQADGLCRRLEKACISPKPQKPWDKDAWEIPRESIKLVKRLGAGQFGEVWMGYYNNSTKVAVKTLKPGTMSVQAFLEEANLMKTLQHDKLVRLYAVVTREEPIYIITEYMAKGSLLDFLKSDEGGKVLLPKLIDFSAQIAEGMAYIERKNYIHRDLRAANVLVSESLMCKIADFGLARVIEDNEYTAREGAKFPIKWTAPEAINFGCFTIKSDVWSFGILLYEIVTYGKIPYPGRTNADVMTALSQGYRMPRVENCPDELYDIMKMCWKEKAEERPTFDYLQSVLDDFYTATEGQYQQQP
# In short: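 Recombinant kinase with fluorescent substrate; product separated from substrate by electrophoretic mobility shift and read 1 h after dosing. Duplicate screen at 25 uM, then concentration-response up to 50 uM; activity scored as signal loss against DMSO.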
smiles,measurement,setting,value
Oc1cccc(O)c1,outcome,[1],inactive
Nc1cccc2c(N)cccc12,outcome,[2],inactive
c1ccc2cc3c(ccc4ccccc43)cc2c1,outcome,[3],inactive
CC[C@H](c1ccc(O)cc1)[C@@H](CC)c1ccc(O)cc1,outcome,[4],inactive
same,outcome,[3],inactive
O=C(O)c1ccccc1C(c1ccc(O)cc1)c1ccc(O)cc1,outcome,[5],inactive
Cc1oc(-c2ccccc2)nc1CCOc1ccc(C[C@H](Nc2ccccc2C(=O)c2ccccc2)C(=O)O)cc1,outcome,[1],inactive
same,AC50,[6],7.33 µM (active)
same,AC50,[7],16.1 µM (active)
CC(C)(C)CC(C)(C)c1ccc(O)c(-n2nc3ccccc3n2)c1,outcome,[8],inactive
OC1CCC(C2CCCCC2)CC1 (stereo not drawn),outcome,[4],inactive
O=c1c(-c2ccc(O)cc2)coc2cc(O)ccc12,outcome,[1],inactive
CN1CCN(c2ccccc2/C=C2\SCCN(c3ccc(Cl)c(Cl)c3)C2=O)CC1,outcome,[8],inactive
same,outcome,[7],inactive
O=[N+]([O-])c1ccc(O)cc1,outcome,[1],inactive
same,outcome,[4],inactive
same,outcome,[3],inactive
CCCCCCCCOC(=O)CCCCCCCCC(=O)OCCCCCCCC,outcome,[1],inactive
same,outcome,[8],inactive
CCCCCCCCCCCCc1ccccc1S(=O)(=O)O,AC50,[1],14.2 µM (active)
same,AC50,[8],18.5 µM (active)
same,AC50,[9],29.6 µM (active)
same,AC50,[5],18 µM (active)
same,AC50,[4],26.5 µM (active)
same,AC50,[6],31.8 µM (active)
CCOC(=O)CC(O)(CC(=O)OCC)C(=O)OCC,outcome,[1],inactive
Cc1cc(CCN2CCN(c3nsc4ccccc34)CC2)cc2c1NC(=O)CC2(C)C,outcome,[1],inactive
same,outcome,[8],inactive
COCC(C)OCC(C)O (stereo not drawn),outcome,[1],inactive
same,outcome,[8],inactive
same,outcome,[3],inactive
CC(C)(C)c1cc(C(C)(C)C)c(O)c(C(C)(C)C)c1,outcome,[1],inactive
ClC1=C(Cl)C(Cl)(Cl)C(Cl)=C1Cl,outcome,[1],inactive
CCN(CC)CCNc1ccc(CNC=O)c2sc3ccc(OC)cc3c(=O)c12,outcome,[8],inactive
same,outcome,[9],inactive
same,outcome,[10],inactive
CCc1nn(C2CCCCC2)c2cc(C3(C#N)CCC(C(=O)O)CC3)ccc12 (stereo not drawn),AC50,[6],19.4 µM (active)
N#C[C@@H]1CC(F)(F)CN1C(=O)CNC1CC2CCC(C1)N2c1ncccn1 (stereo partly drawn),outcome,[1],inactive
same,outcome,[9],inactive
same,outcome,[5],inactive
OCCC(F)(F)C(F)(F)C(F)(F)C(F)(F)C(F)(F)C(F)(F)C(F)(F)C(F)(F)F,outcome,[4],inactive
CCCCCCCCCCCCCCCS(=O)(=O)Oc1ccccc1,outcome,[8],inactive
CCCCCCCC(=O)O,outcome,[8],inactive
same,outcome,[10],inactive
same,outcome,[5],inactive
CCCCCCCCC(=O)O,outcome,[1],inactive
CC(C)(C)c1ccc(O)c(C(C)(C)C)c1,outcome,[1],inactive
C=C(C)C(=O)OCCC(F)(F)C(F)(F)C(F)(F)C(F)(F)C(F)(F)C(F)(F)F,outcome,[8],inactive
Oc1cc2ccccc2c2ccccc12,AC50,[8],25 µM (active)
O=C(O)Cc1cc(I)c(Oc2cc(I)c(O)c(I)c2)c(I)c1,outcome,[1],inactive
same,outcome,[8],inactive
same,outcome,[9],inactive
same,outcome,[5],inactive
